Bioassay records: PubChem BioAssay, National Center for Advancing Translational Sciences (NCATS)
VP16 counter: inhibits Gal4-VP16 luciferase reporter, ROR gamma counter-screen. Drosophila S2 Gal4-VP16 UAS-luciferase, luminescence, 20 h. Potency, µM (doses to about 53.6 µM), inactives show at the highest dose activity, negative = inhibition, most hits filed as inhibitors. 3.5% of 310,000 active. AID 2546;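 note: Gal4-VP16 expression switched on by copper sulfate through the metallothionein promoter; % is set by controls: 0 for no effect and ±100 for the full control effect; nearly all actives have a fitted effect of over 50% in size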
GLP1R inv ag: acts as inverse agonist at human GLP-1 receptor; HEK293 GLP-1R CRE-luciferase, luminescence, 24 h; GLP-1R form is constitutively active; Potency, µM (doses to about 38.3 µM), for the others: top-dose activity change, negative = inhibition, hits mostly inhibitors; 1.6% of 410,000 active; AID 624417; note: % is set by controls: 0 for no effect and ±100 for the full control effect; nearly all actives have a fitted effect of over 55% in size
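Inverse agonism was detected as reduced cAMP-driven luciferase luminescence after 24 h compound treatment. The cells were HEK293 clones expressing constitutively active human GLP-1R with the reporter. Reporter-only and GPR119 cell lines served as counterscreen controls.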
RORg inh: inhibitors of mouse ROR gamma transcriptional activity; Potency, µM (highest dose often 53.6 µM), without a hit: at the top dose activity change, negative = inhibition, actives largely listed as inhibitors; 5.4% of 310,000 active; P51450; Drosophila S2 Gal4-RORgamma UAS-luciferase reporter, 20 h; note: % is set by controls: 0 for no effect and ±100 for the full control effect; nearly all actives have a fitted effect of over 60% in size
Target sequence (P51450 whole entry, looked up, the tested form may be a part): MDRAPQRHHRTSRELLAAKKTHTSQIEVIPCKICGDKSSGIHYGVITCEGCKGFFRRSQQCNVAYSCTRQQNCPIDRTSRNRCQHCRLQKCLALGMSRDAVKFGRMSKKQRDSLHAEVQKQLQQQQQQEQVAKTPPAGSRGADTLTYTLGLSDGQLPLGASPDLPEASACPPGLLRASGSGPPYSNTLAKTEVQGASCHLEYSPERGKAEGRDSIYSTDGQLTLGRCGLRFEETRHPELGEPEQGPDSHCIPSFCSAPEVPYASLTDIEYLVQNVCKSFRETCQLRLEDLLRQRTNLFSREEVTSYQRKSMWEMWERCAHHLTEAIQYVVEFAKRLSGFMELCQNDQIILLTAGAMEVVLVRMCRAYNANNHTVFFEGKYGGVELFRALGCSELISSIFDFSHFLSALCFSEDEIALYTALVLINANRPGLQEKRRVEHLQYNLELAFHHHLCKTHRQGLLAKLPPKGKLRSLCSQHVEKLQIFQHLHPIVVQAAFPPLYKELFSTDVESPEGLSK
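A Gal4/UAS one-hybrid system in insect cells: metallothionein-promoter Gal4–ROR gamma fusion plus Photinus luciferase reporter. Copper sulfate 700 uM final, 20 hr ambient incubation, luminescent detection after 10 min with reagent.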
HEK293 tox: cytotoxicity in counter-screen for GLP-1R inverse agonists; HEK293 cAMP-luciferase reporter cells, luminescence, 24 h; Potency, µM (top dose mostly 38.3 µM), for the others: top-dose activity change, negative = inhibition, most hits filed as inhibitors; 0.13% of 410,000 active;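 note: loss of luciferase light is scored as toxicity; % is set by controls: 0 for no effect and ±100 for the full control effect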
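Quantitative HTS format, 1536 wells, 200 cells/uL seeded. Compounds: 23 nL, 24 h, 37 °C. Detection: luciferase reagent, luminescence at 12 min RT; decreased signal taken as cytotoxic.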
GLP1R ag: GLP-1 receptor (human) agonism; Potency, µM (highest dose often 45.6 µM), for inactives: at the top dose activation, usual class: activators; 0.007% of 380,000 active; HEK293 GLP-1R CRE-luciferase, luminescence, 4-6 h; cells express a hypersensitive GLP-1R form; note: % of control where 0% means no effect
The depositor's hits bear a star; ? = inconclusive; · = no result shown; [ ] = dose if it differs, or a comment. The list is not random: actives were taken first. Their share in the collection is about 5.9%. Calls come from the whole dose curve; as a rule, active = well fitted curve in the direction sought with a large enough effect; inconclusive = small, poorly fitted or top-dose-only effect, or another doubt; inactive = no such curve, though single readings can be large; an effect the other way counts as inactive or inconclusive. Potency is the fitted concentration of half-maximal effect.

SMILES | VP16 counter | GLP1R inv ag | RORg inh | HEK293 tox | GLP1R ag
O=C(OCc1cc(=O)n2nc(C3CC3)sc2n1)c1ccc(NC(=O)c2ccccc2F)cc1 | · | -2.3% | · | -4.9% | ·
COc1ccccc1-c1cn[nH]c(=S)n1 | ? | 27.8% | 8.91µM* | -0.9% | -2.0%
Cc1ccc(OCC(O)Cn2c(=N)n(CCN3CCCCC3)c3ccccc32)cc1 (configuration not stated) | -1.8% | ? | -19.1% | ? | -14.6%
O=C(Cn1c(=O)n(-c2ccccc2Cl)c(=O)c2sc3ccccc3c21)N1CCCC1 | · | 10.3% | · | -2.0% | -1.6%
Cc1ccc(C(C)C)c(OCCCCN2CCNCC2)c1 | -2.0% | 2.24µM* | 7.9%[1.91 µM] | -3.8% | -5.8%
O=C(N/N=C/C=C\c1ccco1)c1cccnc1 | ? | 7.7% | 12.6µM* | 19.5% | 0.0%
Cc1ccc2nc(NCc3ccccc3)c3nncn3c2c1 | · | 6.3% | · | -1.0% | ·
CC(C)(C)c1ccc(C(=O)Nc2ccc(Cl)cc2)cc1 | -4.7% | 18.2% | 3.1% | -2.6% | -0.5%
COC(=O)C1(Cc2cc(-c3cccc(Br)c3)no2)CCN(C(=O)OC(C)(C)C)CC1 | -4.2% | 10µM* | -0.6% | -13.2% | 10.8%
COc1ccc(-c2[nH]ncc2-c2ccc(Cl)cc2)c(O)c1 | ? | ? | 8.91µM* | -20.4% | -3.8%
CC(C)(C)c1ccc(OCC(=O)NNC(=S)NC(=O)c2ccco2)c(Br)c1 | 8.91µM* | -11.0% | 5.01µM* | -3.8% | -12.3%
O=S(=O)(O)c1ccc(N=Nc2ccccc2)cc1 | -3.5% | 12.0% | 2.7% | 0.4% | 11.4%
NC(=S)N/N=C/c1ccccc1OC(=O)/C=C/c1ccccc1 | 3.55µM* | 2.51µM* | 3.55µM* | -10.4% | 13.8%
Cc1cccc(-n2ncc3c(Nc4ccc(F)cc4)ncnc32)c1 | 11.2µM* | -17.5% | -13.4% | 3.1% | -3.0%
COC(=O)c1sccc1S(=O)(=O)N(CC(=O)Nc1cccc(C)c1C)c1ccc(C)c(C)c1 | · | 11.2µM* | · | -16.6% | ·
COc1ccc(CNC(=O)c2cc3cccc4c3n2CC(C)S4)c(OC)c1 (configuration not stated) | · | 7.94µM* | · | -11.2% | ·
O=C(NP(=O)(N1CCCC1)N1CCCC1)C1=C(N2CCOCC2)/C(=C/c2cccc([N+](=O)[O-])c2)CC1 | 4.3% | 37.4% | -77.4% | 8.4% | 14.4%
Cc1ccccc1OCc1n(CC(=O)OC2CC(C)CCC2C(C)C)c2ccccc2[n+]1C (configuration not stated) | 17.8µM* | ? | ? | ? | 12.3%
COc1ccc(Cc2nnc(SCC(=O)Nc3ncc(C)s3)o2)cc1 | ? | -0.2% | -2.3% | 2.5% | 7.9%
c1ccc2[nH]c(CCCc3nc4ccccc4[nH]3)nc2c1 | 2.2% | 40.4% | -2.3% | -5.5% | 3.1%
FC(F)(F)c1cccc(NCc2n[nH]c(=S)n2C2CCCCC2)c1 | -22.7% | ? | 4.47µM* | -3.6% | 7.0%
CN1CCN(C(=S)Nc2ccc(Oc3ccccc3)cc2)CC1 | 0.3% | ? | 11.2µM* | -13.4% | 11.2%
Cc1ccc(S(=O)(=O)/N=C2\C=C(Nc3ccc(O)cc3)C(=O)c3ccccc32)cc1 | · | 4.47µM* | · | 2.82µM* | -20.8%
O=C(CSc1nnc(CNC(=O)c2ccco2)o1)Nc1ccccc1 | 8.9% | 13.6% | 5.1% | -24.4% | -3.4%
CCOC(=O)c1sc(N/N=C/c2ccccc2)nc1C | ? | 3.9% | ? | 0.0% | 5.9%
SMILES | VP16 counter | GLP1R inv ag | RORg inh | HEK293 tox | GLP1R ag
Cc1ccc(NC(=S)Nc2ccccn2)cc1C | 3.16µM* | ? | 0.708µM* | ? | 11.1%
CC1CCC(C(C)C)C(OC(=O)Cn2c(-c3ccc(Cl)cc3)[n+](C)c3ccccc32)C1 (configuration not stated) | ? | 10µM* | ? | 10µM* | -1.6%
Cc1ccc(N(CC(=O)Nc2ccc(C)c(F)c2)S(=O)(=O)c2c(C)n[nH]c2C)cc1 | · | ? | · | -11.1% | -1.4%
COCCn1c(=O)c(-c2ccc(F)cc2)nc2cnc(N(C)C)nc21 | -25.0% | · | -13.0% | · | ·
CC(O)CNCCCOc1ccccc1OCc1ccccc1 (configuration not stated) | 4.5% | ? | 7.7% | 0.2% | -3.0%
CC(C)(C)n1ncc2c(=O)n(CC(=O)NCc3ccccc3)cnc21 | ? | 4.47µM* | 10µM* | ? | -14.2%
